The nature of assay [1]: qHTS RealTime-Glo MT Cell Viability Assay in HepG2 cells - 8 hour (AID 1224873). Also: nearly all actives have a fitted effect of over 55% in size. The method, boiled down:
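Real-time viability: cells seeded at 600 per well together with NanoLuc and cell-permeant prosubstrate, compounds added after 5 h incubation. Luminescence tracked at 0, 8, 16, 24, 32 and 40 h of exposure.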
Background: Quantitative high-throughput screening tests each substance at several concentrations.

The nature of assay [2]: A CellTox Green Cytotoxicity Assay to monitor cytotoxicity in HEK293 cells - 24 hour (AID 1224875). Also: series mostly up to about 77 µM; nearly all actives have a fitted effect of over 45% in size. The method, boiled down: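 HEK293 cells premixed with CellTox Green dye were seeded at 600 cells/well and left 5 h at 37 C/5% CO2 before pin transfer of 23 nL compound in DMSO. Fluorescence from dye bound to dead-cell DNA was read during 40 h treatment.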
Assay [3] is described as follows: A CellTox Green Cytotoxicity Assay to monitor cytotoxicity in HepG2 cells - 16 hour (AID 1224876). Also: nearly all actives have a fitted effect of over 45% in size. The method in brief:
(§1)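 HepG2 cells were seeded together with the CellTox Green dye at 600 cells/well, left 5 h at 37 C/5% CO2, then given compounds in DMSO. Fluorescence from dye bound to dead-cell DNA was read repeatedly over 40 h of treatment at 37 C.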

The nature of assay [4]: qHTS RealTime-Glo MT Cell Viability Assay in HepG2 cells - 32 hour (AID 1224877). Also: nearly all actives have a fitted effect of over 55% in size. The method in brief: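 Luminescence read-out: viable HepG2 cells reduce a prosubstrate to a NanoLuc substrate, giving a signal proportional to live cell number. Reads taken at 0, 8, 16, 24, 32 and 40 h of compound exposure at 37 C.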
A short description of assay [5]: A CellTox Green Cytotoxicity Assay to monitor cytotoxicity in HepG2 cells - 24 hour (AID 1224878). Also: nearly all actives have a fitted effect of over 45% in size. The method, boiled down:
as §1

Assay [6] is described as follows: A CellTox Green Cytotoxicity Assay to monitor cytotoxicity in HepG2 cells - 40 hour (AID 1224879). Also: nearly all actives have a fitted effect of over 40% in size. The method in brief:
as §1

A short description of assay [7]: qHTS RealTime-Glo MT Cell Viability Assay in HEK293 cells - 0 hour (AID 1224880). Also: top concentration of the series differs between compounds; nearly all actives have a fitted effect of over 45% in size. The method in brief:
(§2)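 HEK293 cells mixed with RealTime-Glo reagents (NanoLuc plus cell-permeant prosubstrate) at 600 cells/well, preincubated 5 h at 37 C/5% CO2, then given 23 nL compound in DMSO. Nonlytic luminescence from viable cells was read at 0, 8, 16, 24, 32 and 40 h.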

Assay [8] can be described thus: qHTS RealTime-Glo MT Cell Viability Assay in HEK293 cells - 16 hour (AID 1224872). Also: nearly all actives have a fitted effect of over 50% in size. Also: potency is read from the fitted curve at half-maximal effect. The method in brief: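 Nonlytic real-time viability readout: viable cells convert prosubstrate to NanoLuc substrate, giving luminescence proportional to live cell number. HEK293, 600 cells/well, compound added after 5 h, continuous culture at 37 C.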
Assay [9] is described as follows: qHTS RealTime-Glo MT Cell Viability Assay in HEK293 cells - 40 hour (AID 1224874). Also: nearly all actives have a fitted effect of over 50% in size. The conditions noted are these: RealTime-Glo luminescence; max response: stronger effect = lower value. The method, boiled down:
as §2

This passage reports outcome, Potency and max response results from PubChem BioAssay (Tox21).

Results filed as inconclusive are left out. A structure can be active in one record and inactive in another. Activity calls are given as the source filed them. Calls follow the shape of the dose curve; as a rule, active = well fitted curve in the direction sought with a large enough effect in the repeat runs; inconclusive = weak or mixed curves; inactive = no such curve, though single readings can be large; an effect the other way counts as inactive or inconclusive.
% is scaled to controls: 0 for no effect and ±100 for the full control effect.

Take `CN(C)C1CCCCC1`: the molecule was classed as inactive in assay [1] and in assay [7]. Also, the Potency entry in assay [2], in [3], in [4], in assay [5] and in assay [6] was “inactive” throughout.

Take `COc1ccc2c(C(=O)c3ccc(Cl)cc3)c(C)n(CC(=O)O)c2c1`: the Potency entry in [8], in [3], in assay [5] and in [6] was “inactive” in each case. The outcome in assay [1] and in assay [7] was inactive. In addition, in [9], the max response is 3.79% (inactive).

In the case of `CCC(C)(C#N)N=NC(C)(C#N)CC` (stereo not given), the Potency result in assay [8], in [2], in [3], in assay [4], in [5] and in assay [6] was “inactive” throughout. Moreover, the result in [1] and in [7] was inactive. For the same molecule, the max response in assay [9] is 2.46% (inactive).

`O=C(NC(O)C(Cl)(Cl)Cl)NC(O)C(Cl)(Cl)Cl` (stereo not given): the Potency result in assay [8], in [2], in [3], in [5] and in [6] was “inactive” each time. In addition, the molecule was classed as inactive in [1] and in assay [7]. The max response in assay [9] is 0.623% (inactive).

Regarding `CC1N=C(N)OC1c1ccccc1` (stereo not given), the Potency entry in assay [8], in [2], in [3], in assay [4], in assay [5] and in assay [6] was “inactive” throughout. For the same molecule, the molecule was called inactive in assay [1] and in [7]. Besides, the max response in assay [9] is -2.35% (inactive).

Consider `CC(C)(C)C(=O)Cl`, for which the Potency entry in assay [8], in assay [2], in [3], in [4], in assay [5] and in assay [6] was “inactive” each time. Besides, the call in assay [1] and in [7] was inactive. Further, the max response in assay [9] was -0.811% (inactive).

Consider `C=CCc1cc(OC)c2c(c1)OCO2`, for which the Potency result in assay [8], in assay [3], in [4], in [5] and in [6] was “inactive” in each case. Moreover, the molecule was classed as inactive in assay [1] and in [7]. For the same molecule, in assay [9], the max response is 8.43% (inactive).

With `C=CC=O`, the Potency entry in assay [8], in [2], in [3], in [4], in assay [5] and in assay [6] was “inactive” in each case. The call in assay [1] and in assay [7] was inactive.

As for `CN(C)C(=O)Oc1cc(OC(=O)N(C)C)cc(C(O)CNC(C)(C)C)c1` (stereo not given), the Potency entry in [8], in assay [3], in [4], in [5] and in assay [6] was “inactive” throughout. Further, the outcome in [1] and in [7] was inactive. For the same molecule, in assay [9], the max response was -1.56% (inactive).

Consider `CCCCS(=O)(=O)Cl`, for which the Potency result in assay [8], in [2], in assay [3], in [4], in [5] and in assay [6] was “inactive” throughout. Besides, the molecule was classed as inactive in [1] and in assay [7]. The max response in [9] was 6.29% (inactive).

On to `CCN[C@H](C)Cc1cccc(C(F)(F)F)c1`, for which the Potency result in assay [8], in assay [3], in assay [4], in assay [5] and in assay [6] was “inactive” throughout. The call in assay [1] and in [7] was inactive. Besides, the max response in [9] was -6.31% (inactive).

Take `C(COCC1CO1)OCC1CO1` (stereo not given): the Potency entry in assay [8], in assay [2], in [3], in assay [4], in assay [5] and in assay [6] was “inactive” in each case. Besides, the outcome in assay [1] and in assay [7] was inactive.

As for `CC#Cc1cc(C)nc(Nc2ccccc2)n1`, the result in [1] and in assay [7] was inactive. Also, the Potency entry in [2], in [3], in [4], in [5] and in assay [6] was “inactive” each time.

`ClC1=C(Cl)C2(Cl)C(CBr)CC1(Cl)C2(Cl)Cl` (stereo not given): the Potency in assay [8] is 43.6 µM (active) and inactive. Further, the call in assay [1] and in assay [7] was inactive. For the same molecule, the max response in [9] was -5.43% (inactive). The Potency result in assay [3], in assay [4], in [5] and in assay [6] was “inactive” each time.

Turning to `CCC1(CC)C(=O)C=CNC1=O`, the Potency entry in assay [8], in [2], in [3], in [4], in [5] and in assay [6] was “inactive” throughout. The result in [1] and in assay [7] was inactive. Further, in [9], the max response was 1.59% (inactive).

On to `CCOC(=O)c1ncn2c1CN(C)C(=O)c1c(I)cccc1-2`, for which the Potency result in [8], in assay [3], in [4], in assay [5] and in assay [6] was “inactive” in each case. Moreover, the result in [1] and in [7] was inactive. Further, the max response in assay [9] is 1.2% (inactive).

For `NNC(N)=O`, the Potency result in assay [8], in [3], in [4], in [5] and in [6] was “inactive” throughout. Moreover, the molecule was classed as inactive in assay [1] and in [7]. For the same molecule, the max response in [9] was 0.384% (inactive).

As to `ClCCCCl`, the Potency entry in [8], in assay [2], in assay [3], in [4], in assay [5] and in [6] was “inactive” each time. In addition, the molecule was called inactive in assay [1] and in assay [7]. Also, the max response in assay [9] was 9.81% (inactive).

As for `CCC1(c2ccccc2)CCC(=O)NC1=O` (stereo not given), the Potency entry in assay [8], in assay [3], in assay [4], in [5] and in assay [6] was “inactive” in each case. For the same molecule, the molecule was called inactive in assay [1] and in [7]. The max response in [9] is -2.24% (inactive).

On to `N#CC(Br)(Br)C(N)=O`, for which the Potency result in [8], in [2] and in assay [4] was “inactive” each time. Moreover, the outcome in assay [1] and in assay [7] was inactive. In addition, in [9], the max response is -10% (inactive).

Consider `C=C1CC[C@@]2(O)[C@H]3Cc4ccc(O)c5c4[C@@]2(CCN3CC2CC2)[C@H]1O5`, for which the Potency entry in [8], in [2], in assay [3], in assay [5] and in assay [6] was “inactive” in each case. In addition, the result in assay [1] and in assay [7] was inactive. Also, the max response in assay [9] is 9.06% (inactive).

With `N[C@@H](Cc1ccc(Oc2cc(I)c(O)c(I)c2)c(I)c1)C(=O)O`, the Potency entry in [8], in assay [3], in [4], in [5] and in assay [6] was “inactive” each time. Moreover, the call in [1] and in assay [7] was inactive. In addition, the max response in [9] was 5.88% (inactive).

Turning to `COC1=CC(=O)O[C@@H](/C=C/c2ccccc2)C1`, the Potency result in assay [8], in assay [3], in [5] and in assay [6] was “inactive” throughout. Besides, the outcome in assay [1] and in [7] was inactive. Also, in assay [9], the max response was -17.5% (inactive).

Turning to `BrCC1CO1` (stereo not given), the Potency entry in assay [8], in assay [2], in [3], in [4], in assay [5] and in assay [6] was “inactive” in each case. The outcome in assay [1] and in assay [7] was inactive. Moreover, the max response in assay [9] was 5.87% (inactive).

For `CC(=NC#N)N(C)Cc1ccc(Cl)nc1`, the Potency result in assay [8], in assay [3], in [5] and in assay [6] was “inactive” in each case. The outcome in assay [1] and in assay [7] was inactive. Further, in assay [9], the max response is 8.58% (inactive).
